# From PubChem BioAssay
# S2 tox – viability counter-screen for ATXN expression inhibitors. S2 cells (HEK-293 line with an ATXN2-luciferase reporter) viability, CellTiter-Fluor protease fluorescence, 24 h. Potency, µM (titrated, usually from 56.7 µM), actives largely listed as cytotoxic. 0.49% of 400,000 active. AID 651635; also: nearly all actives have a fitted effect of over 40% in size
# HTT ATP protect – Huntington cell model cytoprotection by ATP luminescence. Potency, µM (top dose mostly 56.4 µM), without a hit: cytoprotection (ATP increase), actives largely listed as activators. AID 1471. 0.14% of 230,000 active. PC12 HTT-Q103 induced, cytoprotection, ATP luminescence, 40 h; also: % of control where 0% means no effect; nearly all actives have a fitted effect of over 45% in size
#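 ATP quantification (ATPlite) reports survival of PC12 cells in which tebufenozide, 100 nM final, switches on Htt exon 1 with 103 glutamines linked to GFP; compounds are titrated.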
# HepG2 tox – counter-screen for TGF-b inhibitors: cytotoxicity in HepG2 cells; Potency, µM (series often up to 46.1 µM), inactives show at the top dose activity change, negative = cytotoxicity, actives largely listed as cytotoxic; HepG2 CAGA-GFP viability, ATP luminescence, 18 h; 0.76% of 410,000 active; AID 588856
#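 HepG2 CAGA-GFP cells (1000/well, DMEM with 1% FBS) received compound, then TGF-beta at 500 pg/mL final, and were incubated 18 hours at 37 degrees C. Viability was read by CellTiter-Glo luminescence. Media-only wells were set as complete cell-killing and DMSO as no toxicity.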
# HttQ103 aggreg – inhibitors of mutant huntingtin aggregate formation in PC12 cells; PC12 HttQ103-GFP aggregates, Acumen cytometry, 40 h; Potency, µM (top dose mostly 46.1 µM), inactives show top-dose activity change, negative = inhibition, actives largely listed as inhibitors; 1.1% of 220,000 active; also: % is scaled to controls: 0 for no effect and ±100 for the full control effect; nearly all actives have a fitted effect of over 60% in size
#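 Aggregate formation scored by laser-scanning cytometer (488 excitation, 500–530 emission) in lysed PC12 cells expressing Q103-GFP after 100 nM tebufenozide induction; library tested in dose series, with ATPLite reagent added in the multiplex.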
# ATXN2 expr inh – ATXN2 expression inhibition; HEK-293 ATXN2-luciferase reporter, luminescence, 24 h; Potency, µM (doses to about 57 µM), inactives show at the highest dose activity change, negative = inhibition, actives largely listed as inhibitors; 0.72% of 360,000 active; also: % is scaled to controls: 0 for no effect and ±100 for the full control effect; nearly all actives have a fitted effect of over 55% in size
#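 ATXN2-luciferase reporter cells (luciferase flanked by upstream and downstream ATXN2 gene portions) were treated 24 h at 37 °C with compounds at up to 57 uM. SteadyGlo luminescence gave expression; GF-AFC fluorescence gave viability.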
# TGFb SMAD3 inh – inhibitors of TGF-b signaling | 1.2% of 410,000 active | AID 588855 | HepG2 CAGA-GFP TGF-b/SMAD3 reporter, GFP fluorescence, 18 h; TGF-beta stimulated, 500 pg/mL final | Potency, µM (titrated, usually from 46.1 µM), without a hit: top-dose activity, negative = inhibition, actives largely listed as inhibitors; also: % is scaled to controls: 0 for no effect and ±100 for the full control effect; nearly all actives have a fitted effect of over 65% in size
#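 Using HEPG2 CAGA-GFP reporter cells at 1000 cells/well, we pinned test compounds, stimulated with recombinant TGF-beta (500 pg/mL final) and measured total well GFP after 18 h.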
# Starred values were filed as active, the others as inactive; i = inactive; ? = inconclusive; · = no result given; ! = not confirmed by another sample; [ ] = remark or other dose. A selection: hits, their analogues and other compounds. The true share with any hit is near 2.8%. Calls follow the shape of the dose curve; as a rule, active = well fitted curve in the direction sought with a large enough effect; inconclusive = small, poorly fitted or top-dose-only effect, or another doubt; inactive = no such curve, though single readings can be large; an effect the other way counts as inactive or inconclusive. Potency is read from the fitted curve at half-maximal effect.
SMILES,S2 tox,HTT ATP protect,HepG2 tox,HttQ103 aggreg,ATXN2 expr inh,TGFb SMAD3 inh
COc1ccc(O)c(/C=N/NC(=O)c2ccc(OCc3cccc(Br)c3)cc2)c1,?,-58%,-38%,?,3.2µM*,-5%
Cc1ccc(NC2=C(NCCO)C(=O)c3ccccc3C2=O)cc1,i,3%[10 µM],-21%,-16%,24%,?
Cc1ccc(N/C(N)=N/c2nc(C)cc(N3CCCCC3)n2)c(C)c1,?,-44%,-22%,13µM*,22µM*,?
COc1ccc(-c2cccc(C3CC=CC4C3C(=O)N(Cc3ccccc3)C4c3ccc(C(F)(F)F)cc3)c2)cc1 (stereo not drawn),?,-45%[10 µM],-8%,1µM*,1%,-13%
CCN(CC)S(=O)(=O)c1ccc(N/N=C/c2cc(OC)ccc2O)nc1,i,-88%[10 µM],-22%,2.8µM*,3.2µM*,-14%
N#C/C(=C/c1ccc(Sc2nc3ccccc3[nH]2)o1)c1ccccc1F,?,-34%,-24%,11µM*,?,?
CC(C)C(NS(C)(=O)=O)c1nnc2n1CCN(Cc1ccc3cccnc3c1)CC2 (stereo not drawn),i,·,·,·,·,·
Cc1ccc(O)c(CNc2cnc3ccccc3c2)c1,i,·,-12%,·,8%,-19%
CN[C@@H]1[C@@H](O)[C@@H](O[C@@H]2[C@@H](O)[C@H](O[C@H]3O[C@H](CN)[C@@H](O)[C@H](O)[C@@H]3O)[C@@H](N)C[C@@H]2NC(=O)[C@@H](O)CN)OC[C@]1(C)O,·,·,·,·,5%,·
O=S(=O)(c1ccc2c(c1)OCCO2)N1CCC(n2nnc3cc(C(F)(F)F)ccc32)CC1,i,-14%[10 µM],-10%,10µM*,-8%,4%
O=C(O)c1ccc(/C=C2\SC(=Nc3ccccc3)N(c3ccccc3)C2=O)cc1,i,13µM*,-29%,-31%,·,-3%
O=C(N/N=C/c1ccc2c(c1)OCO2)c1ccccn1,i,-97%,7.1µM*,18%,?,0%
Cc1csc2c(N3CCN(C(=O)Nc4ccc(Cl)c(Cl)c4)CC3)ncnc12,?,33%[10 µM],-29%,7%[9.22 µM],20µM*,?
O=[N+]([O-])c1ccc(NC(=S)NCCc2ccc(F)cc2)cc1,?,15%[10 µM],13µM*,?,?,?
Cc1ccc(-n2nc3c(N4CCC(C(=O)NCc5ccccc5C)CC4)nnc(C)c3c2C)cc1,?,·,-95%,·,?,18µM*
CCN1CCN(Cc2ccc(NC(=O)c3cc(NC(=O)c4cncc(-c5cccs5)c4)cc(OC)c3)cc2C(F)(F)F)CC1,35µM*,·,14µM*!,·,25µM*!,14µM*
COc1ccc(C=CC(=O)Nc2ccccc2C(=O)O)cc1OC,·,·,·,·,0.97µM*,·
CC1(C)Cc2c(ccc3ccccc23)C(=O)N1,i,29%,-21%,11µM*,22%,-12%
CC(C)Cc1cc(CN2CCC(CO)(Cc3cccc(C(F)(F)F)c3)CC2)[nH]n1,i,-3%[10 µM],16µM*,2%[9.22 µM],-17%[11.3 µM],?
COc1ccccc1NC(=O)/C(C#N)=C/c1cc([N+](=O)[O-])ccc1N1CCCC1,i,4µM*,1%,16%,0%,-2%
C#CCOCCOCCOCCNc1nc(N2CCN(C(=O)CCCCCCCCCCNC(=O)Cn3cc(C[C@@H](C)O)nn3)CC2)nc(N2CCN(C(=O)CCCCCCCCCCNC(=O)[C@H](CCCN=C(N)N)n3cc(C[C@@H](C)CC)nn3)CC2)n1,20µM*,·,-51%,·,?,14µM*
Cc1ccc(-n2[nH]c(C)c(/C=N/NC(=O)c3ccc([N+](=O)[O-])cc3)c2=O)c(C)c1,·,-134%,·,13µM*,·,·
OC[C@H]1OC(O)C[C@@H](O)[C@H]1O (stereo partly drawn),·,·,·,·,8%,·
O=C(COC(=O)c1cc([N+](=O)[O-])ccc1N1CCOCC1)Nc1ccc(Cl)cc1,?,·,-34%,·,-22%,-12%
CC(C)C[C@H]1CN([C@@H](Cc2ccc(O)cc2)CN2CCC[C@@H]2CN2C(=S)NC[C@@H]2Cc2ccccc2)C(=S)N1CC1CCCCC1,?,·,-30%,·,0%,11µM*
SMILES,S2 tox,HTT ATP protect,HepG2 tox,HttQ103 aggreg,ATXN2 expr inh,TGFb SMAD3 inh
Cc1ccc2nc(SCC(=O)NCC3Cc4cccc(-c5nc(C)cnc5C)c4O3)[nH]c2c1 (stereo not drawn),i,·,·,·,·,·
CC(C)Oc1ccc(C(=O)Nc2nc3ccccc3[nH]2)cc1,i,·,-21%,·,4.5µM*,2%
OC[C@@H]1[C@@H](c2ccccc2)C(c2cccc(Cl)c2)=NN1c1ccccc1,·,·,-115%,·,-31%,?
CCN(CC)c1ccccc1/C=C/[n+]1ccc(CCCCI)c2ccccc21,·,·,-28%,·,·,?
CCc1ccc(S(=O)(=O)NCc2cccnc2)cc1,i,·,-39%,·,-24%,-24%
CCOC(=O)c1ccc(NC(=O)c2ccc(C)c(S(=O)(=O)N3CCOCC3)c2)cc1,28µM*,-11%,-45%,1%,25µM*,-6%
C[C@H]1CN(S(=O)(=O)c2cccc3cnccc23)CCN1,·,10%[1.9 µM],·,·,·,·
O=C(Nc1ccc2c(c1)OCO2)c1ccc(Br)c(S(=O)(=O)N2CCCC2)c1,i,-7%,-3%,13µM*,4%,?
COc1ccc(N2C(=O)C(CC(=O)Nc3ccc(F)cc3)N(CCC3=CCCCC3)C2=O)cc1 (stereo not drawn),i,·,-28%,·,-18%,-27%
COc1ccccc1C(C[N+](=O)[O-])c1c(N)n(C)c(=O)n(C)c1=O (stereo not drawn),·,-64%[10 µM],10µM*,-16%[9.22 µM],·,7.1µM*
CC[N+]1(CC(=O)c2ccc(Br)cc2)CCCCC1,·,·,-20%,·,·,-5%
CC(=NNC(=S)N1CC2CCC(CC2)C1)c1ccncn1,?,·,-40%,·,0.32µM*,?
COc1cc2c(NC3CCN(C)CC3)nc(N3CCCN(C)CC3)nc2cc1OCCCCCCN(C)C,·,·,0%,·,·,?
CCc1cccc(CC)c1NC(=S)NCCc1c(C)[nH]c2ccc(C)cc12,?,·,-102%,6.3µM*,18µM*,13µM*
CCOC(=O)CC(NS(=O)(=O)c1ccc2[nH]c3c(c2c1)CCCC3)c1ccccc1Cl (stereo not drawn),·,·,-48%,·,·,20µM*
O=C(CSc1nccc(=O)[nH]1)Nc1cc(C(F)(F)F)ccc1N1CCOCC1,i,·,-1%,·,7%,-14%
CCOc1ccc(C(=O)N/N=C(\c2ccccc2)c2ccccn2)cc1,?,-77%,-37%,?,7.9µM*,?
CCOC(=O)c1sc(N2C(=O)c3oc4ccc(F)cc4c(=O)c3C2c2ccc(C)cc2)nc1C (stereo not drawn),·,·,8%,·,·,6%
Cc1sc2nc(CN(C(=O)c3cccs3)C3CCCC3)[nH]c(=O)c2c1C,i,-14%,-21%,-15%,13%,-18%
